The campaign covered roughly 38,000 compounds. About 1,200 (3.2%) showed an effect of 50% or more. The median lay at about -58%. The sample holds strong results, similar compounds and a random draw of the others, so the mix is not that of the screen.
These compounds were tested on Plasmodium falciparum (assay: Calibr Malaria Delayed Death Assay SOP). Details: concentration 4.99e-06 (unit not given; other assays of the set use mol/L).
Type: functional, organism-based
Design: scale not given: in the data most compounds retested in dose-response had high values

In order of rising “Percent Effect” value:
1. NC(=O)C1CN(c2ccc3cc(Br)ccc3n2)CCO1 (stereo unspecified)  -657.4%
2. Cn1c(CN2CCOCC2)cc(=O)c(O)c1CN1CCOCC1  -232.2%
3. Cn1c(CN2CCOCC2)cc(=O)c(O)c1CN1CCCCC1  -218.7%
4. Cn1c(CN2CCOCC2)cc(=O)c(O)c1CN1CCCC1  -211.8%
5. O=C(CCc1ccccn1)N1CCCC(N2CCNC2=O)C1 (stereo unspecified)  -153%
6. Cc1nn(C)c(C)c1CN1CCNCC1  -151.9%
7. NC(=O)C(CNC(=O)Cc1ccsc1)Cc1ccc(F)cc1 (stereo unspecified)  -150.5%
8. Cc1csc2c(=O)n3c(nc12)CCN(C(=O)c1ccnn1C)CC3  -147.1%
9. O=C(NCc1nnnn1-c1ccccc1)c1ccc(C2CCCO2)s1 (stereo unspecified)  -146%
10. CN(C)c1no[n+]([O-])c1-c1ccccc1  -137.1%
11. COCC(=O)NC1CC2(CCN(CCF)CC2)Oc2ccccc21.O=C(O)C(F)(F)F (stereo unspecified)  -129.2%
12. COC(=O)c1cccc(C(=O)N2CCN(c3ccc(Cl)cc3)CC2)n1  -128.8%
13. Cc1ccc(OCCN(C)C2CCOC2=O)cc1 (stereo unspecified)  -120.6%
14. Cc1ccc(N2CCc3ncnc(N(C)C)c3CC2)nn1  -119.5%
15. O=C(O)CC1COCCN1Cc1ccccc1-c1ccccc1 (stereo unspecified)  -118%
16. CCc1nc(CC2CN(c3ncnc4sc(C)c(C)c34)CCO2)no1 (stereo unspecified)  -116.3%
17. c1cnn(CC2CCCN2Cc2noc(C3CC3)n2)c1 (stereo unspecified)  -115.2%
18. CC1(NC(=O)Cc2csc(-c3cccc(Cl)c3)n2)CCS(=O)(=O)C1 (stereo unspecified)  -114.6%
19. Cc1nc[nH]c1-c1nccn1CCN1CCCOC1=O  -113%
20. CC(C)(C)c1nc(CN(Cc2ccccc2Cl)C2CCCC2)no1  -109.5%
21. CCSc1nnc([C@@H](N)CC(C)C)o1.Cl  -105.7%
22. Cc1nc(C)n(CC2CCCN2Cc2nc(N)c3ccccc3n2)n1 (stereo unspecified)  -104.3%
23. CCN(CC)C(=O)c1c(Cl)cnn1CC  -101.8%
24. COCC[C@]1(O)CCN(Cc2nc(C(C)C)cs2)C[C@H]1C  -100.7%
25. c1ccc(Cc2noc(CN3CCCCC3Cn3cccn3)n2)cc1 (stereo unspecified)  -99.91%
26. CCS(=O)(=O)N1CCC2(CN(C(=O)c3cn(C)cn3)C2)C1  -95.83%
27. CC1=NOC(C(=O)N(C)CCCn2nc(C)cc2C)C1 (stereo unspecified)  -92.45%
28. COCCN(Cc1nc2c(cnn2C)c(=O)[nH]1)C(C)c1ccccc1 (stereo unspecified)  -89.75%
29. O=C(c1cc(Cl)c2c(c1)OCO2)N1CCN(c2cnccn2)CC1  -89.48%
30. O=C(c1cscn1)N1CCc2ncc(Cn3cncn3)n2CC1  -88.92%
31. O=C(c1ccccc1)N1CC[C@H]2C[C@H](c3nnc(C4CC4)o3)O[C@@H]2C1  -87.6%
32. CC(=O)Nc1ccc(CNCc2cccnc2N(C)C)cc1  -87.09%
33. COc1cc2nc(C)n(CC(=O)NCCC(C)C)c(=O)c2cc1OC  -84.85%
34. COCCNS(=O)(=O)c1cccc2c1CN(C(=O)c1cc(C)on1)CC2  -82.56%
35. Cc1cc(=O)[nH]c(=O)n1-c1ccccc1Br  -82.44%
36. Cc1nc(C(=O)N(C)CC2CC2)nn1-c1ccccc1C(C)C  -82.1%
37. CN1CCCC(CNC(=O)CN(C)S(=O)(=O)c2cccnc2)C1 (stereo unspecified)  -82.06%
38. CS(=O)(=O)NC1CC2(CCN(CCF)CC2)Oc2ccccc21.O=C(O)C(F)(F)F (stereo unspecified)  -76.24%
39. CC(C)(C)c1ccc(C(=O)C2CCCN(C(=O)CNS(C)(=O)=O)C2)cc1 (stereo unspecified)  -75.07%
40. Cc1nn(C)cc1-c1cc(C(F)(F)F)nc(NC2CCN(C)CC2)n1  -72.67%
41. CC(Nc1ccc(Br)cc1)c1nc(C2CC2)no1 (stereo unspecified)  -70.57%
42. O=C(c1ccnnc1)N1CCc2onc(Cn3cccn3)c2C1  -67.89%
43. CC(C)n1cnnc1C1CCCN(S(=O)(=O)CC2CCCC2)C1 (stereo unspecified)  -66.23%
44. CCN(CCN1CCOCC1)C(=O)c1cccnc1  -63.54%
45. Cc1cc(C)cc(N2CCN(C(=O)C3CN(C)C(=O)N3)CC2=O)c1 (stereo unspecified)  -59%
46. O=C1CC2(CCCC2)CC(=O)N1Cc1nc2ncccn2n1  -57.36%
47. c1cnc(N2CCCC(c3n[nH]c4ncccc34)C2)nc1 (stereo unspecified)  -55.39%
48. Cc1sc2ncnc(N3CCCC3Cn3cccn3)c2c1C (stereo unspecified)  -55.32%
49. Cc1nc(CN2CCCCC2Cn2cncn2)nc2ccccc12 (stereo unspecified)  -55.02%
50. CC(C)CN1CCC2(CC1)CC(NS(C)(=O)=O)c1ccccc1O2.O=C(O)C(F)(F)F (stereo unspecified)  -52.98%
51. CC(=O)N1CCN(c2cc(N3CCOCC3)cnn2)CC1  -46.73%
52. Cc1cc(C)n(CCCN(C)C(=O)C2COc3ccccc3C2)n1 (stereo unspecified)  -44.86%
53. Cc1cc(-c2cnn(CCNC(=O)Cc3ccccn3)c2C2CC2)on1  -41.77%
54. Cn1cccc1C(=O)N1CCc2onc(Cn3cccn3)c2C1  -37.04%
55. COCCO[C@@H]1CCN(C(=O)c2occc2C)[C@H]1Cc1cnn(C)c1  -35.95%
56. CCSc1nc2ccccc2c(=O)n1OCC(=O)OC  -35.88%
57. CCOC(=O)CNC(=O)N1CCc2onc(-c3ccc(Cl)cc3)c2C1  -35.73%
58. CS(=O)(=O)CCOc1nc(-c2ccccc2Cl)no1  -35.46%
59. Cc1n[nH]cc1C(=O)N1CCCC(c2cccc(-n3ccnc3)n2)C1 (stereo unspecified)  -34.99%
60. CC(c1nc(C2CC2)no1)N1CCN(CCN2CCCC2=O)CC1 (stereo unspecified)  -34.43%
61. Cc1nn(C)c(C)c1CCC(=O)OCC(=O)N1CCc2sccc2C1  -33.28%
62. COCc1nn(C(C)C)c2c1CCN(Cc1ccc(C)o1)C2.O=C(O)C(F)(F)F  -30.71%
63. COc1cc(C2CC(=O)Nc3c2nc2n3CCCC2)ccc1O (stereo unspecified)  -30.17%
64. O=C(N1CCCC(n2cncn2)C1)C1(c2ccc(Cl)cc2)CCC1 (stereo unspecified)  -26.48%
65. Cc1noc([C@@H]2CC[C@@H]3[C@@H](CCN3S(=O)(=O)c3ccccc3)O2)n1  -19.99%
66. CC(C)N1CCC2(CC1)CC(NS(C)(=O)=O)c1ccccc1O2.O=C(O)C(F)(F)F (stereo unspecified)  -16.02%
67. CC(C)N(CC1CCCN(CC(N)=O)C1)C(=O)OC(C)(C)C (stereo unspecified)  -15.39%
68. CN(Cc1cc(Br)cn1C)C(=O)c1cccnc1  -12.65%
69. Cc1ccc(Cl)c(C)c1NC(=O)N1CCCN(Cc2ccccn2)CC1  -12.1%
70. CN(C)CCn1c(=O)n(C)c(=O)c2ccccc21.Cl  -12.02%
71. Cn1c(CN2CCCC(N3CCCCCC3)C2)cc(=O)n(C)c1=O (stereo unspecified)  -10.45%
72. CC(C)N(CC1CCCN(Cc2ccon2)C1)C(=O)OC(C)(C)C (stereo unspecified)  -9.372%
73. CCc1c(C)sc2ncnc(N3CC[C@@H](N4CCOCC4)[C@H](O)C3)c12  -5.608%
74. Cc1cccc(C(C(=O)N2CC(Oc3ccccc3F)C2)N(C)C)c1 (stereo unspecified)  -1.988%
75. N#Cc1ccc(F)c(CNc2ccc(F)cc2OCCO)c1  -1.485%
76. COc1ccccc1OC1CN(C(=O)C(c2ccc(F)cc2)N(C)C)C1 (stereo unspecified)  0.4692%
77. CCc1ncc(CN2CCC(CCc3ccccc3)CC2)cn1  5.724%
78. Cn1cnc(C(=O)N2CC3(CCN(S(=O)(=O)c4ccccc4)C3)C2)c1  9.335%
79. Cc1nn(C)c(C)c1C1CCCN1CCCc1nc2ccccc2o1 (stereo unspecified)  18.49%
80. CC(C)c1nccn1CC1CCCN1Cc1nc2ccccc2n1C (stereo unspecified)  20.35%
81. N#Cc1c(SCCN2CCOCC2)sc2c(O)cc(O)nc12  20.53%
82. COc1cccc(CN2CCCC2c2c(C)nn(C)c2C)c1 (stereo unspecified)  21.41%
83. Cc1nc(CN2CCCC2c2ccsc2)nc2ccccc12 (stereo unspecified)  24.09%
84. Cc1cc(C(F)(F)F)nc(CCNC(C)Cn2nc(C)cc2C)n1 (stereo unspecified)  25.86%
85. CCc1c(C)sc2ncnc(N3CCN(C4CCOCC4)CC3)c12  31.3%
86. COc1ccc(C(=O)Nc2ccc3ncn(C(C)C)c(=O)c3c2)cc1  33.29%
87. CC(C)n1c(=O)c2ccccc2n(CCN(C)C)c1=O.Cl  33.53%
88. Cc1noc(C)c1CN1CCCC(CN(C(=O)OC(C)(C)C)C(C)C)C1 (stereo unspecified)  52.41%
89. Cc1nc(CN2CCCC2Cn2cccn2)nc2ccccc12 (stereo unspecified)  55.28%
90. Cc1nc2ccccc2nc1CN1CCCC1c1c(C)nn(C)c1C (stereo unspecified)  56.82%
91. CC(C)n1c(=O)c2ccccc2n(CCCN(C)C)c1=O.Cl  57.86%
92. Cn1c(CN2CCCCCC2)cc(=O)c(O)c1CN1CCCC1  59.19%
93. CCc1c(C)sc2ncnc(N3C[C@H](O)[C@@H](N4CCCC4)C3)c12  60.55%
94. CN(C)C(C(=O)N1CC(Oc2ccccc2F)C1)c1ccc(F)cc1 (stereo unspecified)  62.88%
95. Cc1nc(CN2CCCCC2Cn2cccn2)nc2ccccc12 (stereo unspecified)  70.28%
96. CC(C)N1CCC2(CC1)CC(NCc1ccccn1)c1ccccc1O2.O=C(O)C(F)(F)F.O=C(O)C(F)(F)F.O=C(O)C(F)(F)F (stereo unspecified)  70.65%
97. O=C(O)C(F)(F)F.O=C(O)C(F)(F)F.O=C(O)C(F)(F)F.OCCN1CCC2(CC1)CC(NCc1ccccn1)c1ccccc1O2 (stereo unspecified)  70.8%
98. CCc1c(C)sc2ncnc(N3CC[C@@H](N4CCC(O)CC4)[C@H](O)C3)c12  74.53%
99. Cc1nc(CN2CCCC2Cn2ccnc2C(C)C)nc2ccccc12 (stereo unspecified)  77.09%
100. Cn1c(CN2CCCCC2)cc(=O)c(O)c1CN1CCCCC1  81.24%
101. CCCN(C(=O)c1cccnc1)c1nc2c(s1)CCc1c-2cnn1C  81.54%

From ChEMBL document CHEMBL3988442, “University of Dundee, Small-Polar-MMV Screening Library” (2021)
